Lassa entry inh: Lassa virus entry inhibition. Lassa virus pseudotype entry inhibition, cell reporter. Potency, µM (top dose mostly 37.9 µM), for the others: at the highest dose activity change, negative = inhibition, most hits filed as inhibitors. 300,000 tested, 1.2% active. AID 540256; calls by dose curve; tested in HEK293 cells; also: potency is read from the fitted curve at half-maximal effect; nearly all actives have a fitted effect of over 50% in size
HCV inh: HCV inhibition. AID 651820. Huh7.5.1 HCVcc-Cre infection, luciferase reporter, 44 h. Potency, µM (series often up to 41.8 µM), for the others: at the top dose activity change, negative = inhibition, hits mostly inhibitors. 340,000 tested, 3.4% active; active = well fitted inhibition curve with a large enough effect; inconclusive = small, poorly fitted or top-dose-only effect, or another doubt; inactive = no such curve, though single readings can be large or run the other way; also: potency is read from the fitted curve at half-maximal effect
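HCVcc-Cre virus at an moi near 0.5 was added right after compound to cells cultured 4 h from seeding (1,000 cells/well). Luciferase activity was determined 44 h later, 15 min after substrate addition at RT.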
HCMV antiviral: inhibitors of human cytomegalovirus; HFF cells, HCMV-luciferase reporter, 72 h; active compounds read low; activity change, negative = inhibition, % at 57.5 µM; 410,000 tested, 4.5% active; AID 1259415; in the data active = activity change below about -60%; inconclusive = no clear call, values can overlap the other calls; inactive = above about -39%
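Cell-based, HFFs, 1000 cells/well, 16 h 37C; cpds in DMSO + HCMV-luc, MOI 1 PFU/cell; 72 h 37C; OneGlo luminescence after 5 min RT; norm. to buffer vs Salinomycin 10uM.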
FMDV inh: antivirals against foot and mouth disease virus; FMDV antiviral cell-based qHTS; Potency, µM (titrated, usually from 57.9 µM), for inactives: at the top dose activity change, negative = inhibition, hits mostly inhibitors; 410,000 tested, 1.2% active; AID 1159524; calls by dose curve; tested in HEK293T cells; also: read-out not given here; potency is read from the fitted curve at half-maximal effect; nearly all actives have a fitted effect of over 45% in size
Marburg entry inh: Marburg virus entry inhibition. Potency, µM (highest dose often 37.8 µM), for the others: at the highest dose activity change, negative = inhibition, actives largely listed as inhibitors. AID 540276. 300,000 tested, 1.8% active. Marburg virus pseudotyped entry inhibition, cell reporter; calls by dose curve; tested in HEK293 cells; also: potency is read from the fitted curve at half-maximal effect
* = called active by the depositor; ? = inconclusive; / = no result given; [ ] = remark or other dose. Only some compounds are listed: those with a hit (about 7.9% of all), similar ones and a draw of the others. % is scaled to controls: 0 for no effect and ±100 for the full control effect.

SMILES	Lassa entry inh	HCV inh	HCMV antiviral	FMDV inh	Marburg entry inh
Cc1ccc(NC(=O)c2ccc3nccnc3c2)c(C)c1	2.3%[46.1 µM]	-23.9%	-68.3*	21.2%	?
CCOC(=O)N1CCN(c2c(NC3CCN(Cc4ccccc4)CC3)c(=O)c2=O)CC1	/	-13.7%	-64.2*	-10.0%	/
CCC(c1nnnn1C1CCCCC1)N(Cc1ccco1)Cc1cc2ccc(OC)cc2[nH]c1=O (centres undefined)	?	3.55µM*	?	?	?
COC(=O)c1c(-c2cccc(C)c2)csc1NC(=O)C1CCCO1 (centres undefined)	-1.9%	-16.7%	?	-15.0%	?
CCCCCn1c(=O)[nH]c2cc(C(=O)N3CCN(c4cc(Cl)ccc4C)CC3)ccc2c1=O	1.6%[46.1 µM]	/	-9.5	-19.0%	-3.4%[46.1 µM]
CCOC(=O)c1c(C)[nH]c(C(=O)OCc2ccccc2F)c1C	10µM*	?	119.4	26.3%	?
COc1ccc(C(=O)[C@@H]2CCCCC2=O)cc1	/	/	/	/	23.9%
NC(=O)CCC1NC(=S)N(Cc2ccccc2)C1=O (centres undefined)	?	2.5%	-66.9*	-13.8%	7.8%
CCOc1nc(NCc2ccco2)nc(Nc2ccccc2F)n1	10.4%	-14.3%	66.1	45.5%	?
CCn1c(C)nc2cc(C(=O)NNC(=S)Nc3ccccc3)ccc21	4.47µM*	-0.1%	?	2.4%	?
C=CCOC(=O)C1=C(C)OC(N)=C(C#N)[C@@]12C(=O)N(CN1CCOCC1)c1ccccc12	/	/	/	/	16.5%[46.1 µM]
Cc1ccc(NC(=O)CN2C(=O)C(c3ccccc3)=NC23CCCCC3)cc1C	-7.1%[46.1 µM]	/	52.8	-22.9%	?
O=C(Nc1nc(NC(=O)c2ccco2)n(-c2ccccc2)n1)c1ccccc1	?	?	-100.0*	/	?
CCOC(=O)[C@@](O)(C1C(=O)CC(C)(C)CC1=O)C(F)(F)F	/	/	/	/	15.4%[46.1 µM]
COc1ccc(C(=O)CC2(O)C(=O)N(CCc3ccccc3)c3ccc(Br)cc32)cc1OC (centres undefined)	?	/	1.4	-26.0%	?
N#CC1(NC(=O)COC(=O)c2ccccc2[N+](=O)[O-])CCCCC1	10.7%	-0.9%	-0.3	21.4%	?
Cc1ccc(C(=O)N/N=C(/CC(=O)c2cccs2)C(F)(F)F)cc1	?	-24.1%	-85.8*	-10.0%	?
Cc1sc(NC(=O)c2ccco2)c(C(c2cccnc2)N2CCC(C)CC2)c1C (centres undefined)	20.6µM*	8.91µM*	-92.8*	17.8µM*	?
c1ccc(Cn2ncc3c(N4CCN(c5ccccc5)CC4)ncnc32)cc1	/	/	?	22.4µM*	/
COc1ccc(CCNC(=O)Cc2ccc(NC(=O)N3CCSc4ncccc43)cc2)cc1OC	4.4%[46.1 µM]	/	0.0	-4.2%	/
COc1ccc(CNC(=O)C(=O)NCC(c2cccs2)S(=O)(=O)c2cccs2)cc1 (centres undefined)	-18.1%[46.1 µM]	/	11.1	?	/
CCOC(=O)N1CCN(C(=O)c2ccccc2NC(=O)c2ccc(C(C)(C)C)cc2)CC1	1.9%	22.1%	?	-4.6%	-6.4%
CC(Nc1nc(N2CCNCC2)nc2ccccc12)c1ccccc1 (centres undefined)	?	10µM*	-36.0	?	?
COc1cc2c(cc1O)C[C@H]1NCCc3cc4c(c-2c31)OCO4	?	10.9%[8.37 µM]	-84.0*	0.0%	?
Cc1ccccc1NC(=O)C(=O)NCC(c1ccc2c(c1)OCO2)N1CCN(c2ccccc2)CC1 (centres undefined)	10µM*	/	?	-11.3%	/
SMILES	Lassa entry inh	HCV inh	HCMV antiviral	FMDV inh	Marburg entry inh
Cc1ccc(-c2nnc(SCc3ccccc3F)o2)cc1	?	?	79.2	9.8%	16.4µM*
O=c1cc(N2CCCC2)c2ccccc2o1	-14.4%	11.2µM*	-0.5	-7.1%	10.9%[46.1 µM]
O=C1N2c3ccccc3CCc3cccc(c32)C1(O)C(F)(F)F (centres undefined)	-20.2%	-21.6%	-60.7*	?	?
O=C(NCc1ccccn1)c1cccc(S(=O)(=O)N2CCc3ccccc32)c1	-26.3%	?	8.1	-11.2%	-26.7%
Cc1cccc(-c2nnc(SCCC(=O)N3CCOCC3)o2)c1	?	25.1%	?	-19.5%	3.0%
CCCNC(=S)N1CCN(c2nc(C)nc3sc4c(c23)CCCC4)CC1	?	?	?	-28.0%	?
COC(=O)C1=C(C(=O)OC)[C@@H]2N(C)c3ccccc3[C@@]23C[C@@H](CO)N(C(=O)NC2CCCCC2)C3=N1	/	/	/	/	-1.9%[14.2 µM]
COc1cc(-c2n[nH]c(=S)n2-c2cccc(C(F)(F)F)c2)cc(OC)c1OC	1.7%	0.5%	60.4	-18.6%	16.1%
O=[N+]([O-])c1cc(CN2CCN(c3ccccc3)CC2)c(O)c2ncccc12	?	?	-88.7*	-20.1%	?
O=C(c1cc2cc(Cl)ccc2[nH]1)N1CCc2ccccc2C1	/	?	11.5	37.6%	/
COc1cc(-c2ccc3ncc(-c4cccc(C(F)(F)F)c4)n3n2)cc(OC)c1OC	/	/	-94.9*	/	/
CCOC(=O)c1c(C)[nH]c(C)c1S(=O)(=O)N(C)CC(=O)Nc1cccc(C(F)(F)F)c1	-2.4%[46.1 µM]	/	-20.7	-8.8%	/
CC(=O)c1cccc(NC(=O)C2CCCN(c3nnc(-n4cccc4)s3)C2)c1 (centres undefined)	0.4%[46.1 µM]	/	-102.7*	0.0%	/
Cc1cc(Br)ccc1NC(=O)COc1cc(=O)n(C)c2ccccc12	-0.1%[46.1 µM]	/	-2.7	-3.2%	4.2%[46.1 µM]
CCCCCCCCn1c2c(c(=N)c3ccccc31)CCC2	?	2.82µM*	-97.0*	2.51µM*	?
Cc1cc2oc(C(=O)N(Cc3ccccc3F)C3CCS(=O)(=O)C3)c(C)c2cc1Cl (centres undefined)	?	/	-5.5	?	?
CCCCCCC(C)(C)c1ccc([C@@H]2C[C@H](O)CC[C@@H]2CCCO)c(O)c1	/	/	/	?	13µM*
Cc1ccc(CNc2nc(NCc3ccccc3)nc3ccsc23)c(C)c1	/	/	-62.9*	?	/
COc1ccc(Nc2nc(-c3cccs3)cs2)c(OC)c1	26.7%	10µM*	156.2	48.6%	11.2%
C/C(=N/NC(=O)c1ccccn1)c1ccc(O)cc1	/	22.8%	73.1	0.0%	/
N#C/C(=N\Nc1ccc(Cl)cc1)C(=O)c1ccccc1	?	22.4µM*	-98.8*	?	11.2µM*
CC(=O)c1ccccc1NC(=O)COC(=O)/C(=C/c1ccccc1)n1nnnc1C	?	-2.9%	0.4	22.4µM*	?
O=C(Cc1cccc2ccccc12)NC(NC(=S)Nc1ccccc1Cl)C(Cl)(Cl)Cl (centres undefined)	?	?	-38.9	-19.9%	5.62µM*
O=C(COc1cccc(Br)c1)Nc1ccc(Cl)c(S(=O)(=O)N2CCOCC2)c1	-21.6%[46.1 µM]	?	-29.0	?	?
Oc1ccccc1C1CC(c2cccs2)=NC(c2ccc(Cl)cc2)N1 (centres undefined)	/	?	-70.1*	-14.7%	/
CCOC(=O)Cn1c(=O)oc2cc(S(=O)(=O)NCc3ccc(F)cc3)ccc21	4.3%[46.1 µM]	/	1.5	24.7%	?
COc1cc(C)nc(NCc2ccccc2)n1	8.6%	-0.8%	-16.3	27.0%	6.2%
Cc1cc(C(=O)N2CCN(c3cccc(Cl)c3)CC2)c(C)o1	?	?	-1.2	?	6.31µM*

Source: PubChem
